Screens from PubChem BioAssay.
The list is not random: actives were taken first. Their share in the collection is about 1.1%.
SRC1 inh: inhibits human SRC1 coactivator; inhibition, % at 3.6 µM; 0.12% of 360,000 active; HEK293 GAL4-SRC1 luciferase reporter, luminescence; AID 588354;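 active means inhibition above the campaign mean plus 3 SD, with each screening campaign given its own cutoff, cut at about 60% in these data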;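 further: 0% = DMSO treated cells and 100% = gossypol at 36 µM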
GalR3 antag: blocks the human galanin receptor 3 | O60755 | HEK293 GalR3-CNG cAMP membrane potential fluorescence; galR3 body fused to GalR1 C-terminus | inhibition, % at 3 µM | 0.44% of 360,000 active;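 active means inhibition above the screen-wide average plus 3 SD, cut at about 13% in these data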;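 further: forskolin and galanin both at EC90 stimulate the cells; cAMP rise reported by CNG channel membrane potential dye signal; 0% = forskolin plus galanin with DMSO and 100% = forskolin alone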
COUP-TFII inh: blocks human COUP-TFII nuclear receptor; 0.7% of 370,000 active; AID 686940; HEK293T NGFI-A luciferase reporter, luminescence; inhibition, % at 8.6 µM; P24468;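 active means inhibition above a per-plate cutoff, mean inhibition of test wells between control levels plus 3 SD, cut at about 38% in these data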;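 further: cells cotransfected with COUP-TFII expression vector driving the NGFI-A reporter; 0% = median of COUP-TF2 test wells and 100% = reporter-only cells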
SRC2 inh: human SRC2 (NCOA2) inhibition. HEK293 GAL4-SRC2 luciferase reporter, luminescence. 0.17% of 370,000 active. AID 651957. inhibition, % at 9 µM. Q15596;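 active means inhibition above the mean inhibition of all tested compounds plus 3 SD, set per campaign, cut at about 52% in these data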;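 further: 0% = DMSO treated cells and 100% = cells given Gossypol at 36 µM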
NCOA3 inh: inhibits human SRC3 coactivator; inhibition, % at 3.6 µM; Q9Y6Q9; AID 588352; 0.17% of 360,000 active; HEK293 GAL4-SRC3 luciferase reporter, luminescence;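 active means inhibition above a per-campaign cutoff, the mean of all compounds plus 3 SD, cut at about 60% in these data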;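 further: 0% = DMSO-treated cells and 100% = gossypol-treated cells at 36 µM; higher means less SRC3-driven luciferase light from the GAL4 reporter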
LRH-1 inv ag: NR5A2 inverse agonism in reporter assay; HEK293T StAR-luciferase reporter, LRH-1 transfected, 24 h; inhibition, % at 3.6 µM; 0.13% of 360,000 active;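 active means inhibition above the mean inhibition of all tested compounds plus 3 SD, cut at about 73% in these data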;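 further: 0% = DMSO wells and 100% = reporter-only cells lacking LRH-1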
Active calls of the source: *; nt = not tested or not shown.

SMILES	SRC1 inh	GalR3 antag	COUP-TFII inh	SRC2 inh	NCOA3 inh	LRH-1 inv ag
CC(C)C[C@H]1CN([C@@H](Cc2ccccc2)CN2CCC[C@H]2CN2C(=O)C(=O)NC[C@@H]2Cc2ccccc2)C(=O)C(=O)N1CC1CCCCCC1	nt	2.2	8.9	-3.1	nt	nt
Cc1ccc(C)c(C(=O)CN2C(=O)c3ccccc3S2(=O)=O)c1	-40.0	1.1	-14.1	-18.8	-67.0	-30.5
c1ccc(CCc2nc(-c3ccc(-n4cccc4)cc3)no2)cc1	-0.2	2.7	2.2	-29.3	-22.0	-0.8
Cc1ccc(C(=O)Nc2cccc(N3C(=O)C4CCC(C)CC4C3=O)c2)cc1 (stereo not drawn)	-27.8	-1.3	2.9	-9.3	-13.2	-46.6
COC1C(CO)OC(n2c3c(Cl)cccc3c3c4c(c5c6cccc(Cl)c6[nH]c5c32)C(=O)NC4=O)C(O)C1O (stereo not drawn)	70.3*	-3.5	3.3	-23.4	63.9*	28.7
COC(=O)c1cc2c(c3c4cc(C)ccc4n(S(=O)(=O)c4ccc(C)cc4)c13)C(=O)N(Cc1ccccc1)C2	nt	-6.5	-8.4	-16.4	nt	nt
C=C1C(=O)OC2CC1C(O)CC(C)=CCCC(C)=CC(O)CC2C (stereo not drawn)	30.2	-2.5	46.6*	51.8	58.5	-2.8
O=C(NC1CCCCN(Cc2cccc(Cl)c2)C1=O)C1CCCCC1 (stereo not drawn)	nt	nt	2.4	-0.1	nt	nt
O=C(Nc1ccc([N+](=O)[O-])cc1)Nc1ccc(OC(F)F)c(Cl)c1	31.7	-6.7	18.9	0.5	75.1*	10.4
CCOc1ccc(-n2c(C)c(C(C)=O)c3cc(O)ccc32)cc1	61.1*	-6.2	9.2	4.1	56.4	3.7
C[C@H]1CN([C@@H](C)CO)C(=O)CCCn2cc(nn2)CO[C@@H]1CN(C)S(=O)(=O)c1cn(C)cn1	nt	-3.5	7.1	-19.7	nt	nt
COc1ccc(N(C(=O)CCl)C(C(=O)NCCc2ccccc2)c2cccs2)cc1 (stereo not drawn)	2.6	1.4	4.9	46.8	71.4*	-17.7
COc1cc(NS(C)(=O)=O)ccc1Nc1c2ccccc2nc2ccccc12	61.8*	-4.5	-63.2	-23.1	64.1*	46.0
COc1ccc(/C=C2\SC(=S)N(CCCC(=O)Nc3ccc(O)cc3)C2=O)cc1	9.2	-3.4	20.5	60.4*	19.5	10.6
Cc1ccc2nc(-c3cc(-c4ccccc4)no3)cn2c1	-54.3	-3.4	-22.5	-32.4	-10.0	-134.0
CC(C)(C)c1ccc(C(=O)Nc2sc3c(c2C(=O)O)CCC3)cc1	66.8*	-4.5	29.2	67.6*	77.4*	84.4*
FC(F)(F)c1cc(Cl)c2nc(-c3ccco3)c(Cc3ccccc3C(F)(F)F)n2c1	nt	20.6*	-7.3	-30.4	nt	19.4
CC(C)Oc1ccc(F)cc1-c1cc(C(=O)Nc2ccc(C(C)(C)C)cc2)[nH]n1	11.8	-3.2	-7.3	3.9	-9.4	-12.0
C/C(=N\OCc1nc2ccccc2c(=O)n1/N=C/c1cc([N+](=O)[O-])ccc1O)c1ccccc1	-32.0	5.8	4.2	-24.5	-1.4	-23.1
CC1CN(S(=O)(=O)c2cccc(C(=O)NCCCn3ccnc3)c2)CC(C)O1 (stereo not drawn)	-7.7	-3.1	5.0	-4.2	7.4	-2.4
OC[C@@H]1CN(Cc2ccc(-c3ccccc3)cc2)C[C@H](n2cnc3c(NCc4ccco4)ncnc32)O1	15.6	-4.9	52.1*	22.3	16.2	54.2
C[C@@]12C(=O)OC(=O)[C@]1(C)C1CCC2O1	52.9	-1.3	66.0*	61.5*	70.9*	59.2
COc1cc(Nc2nc(-c3ccccc3)c3cc(C)ccc3n2)cc(OC)c1OC	13.3	-2.5	-3.2	93.1*	7.5	5.4
CC(NC(=O)CCc1nnc(-c2ccc(-c3ccccc3)cc2)o1)c1nc2ccccc2[nH]1 (stereo not drawn)	-19.8	-9.4	34.8	67.0*	-6.6	3.5
COc1cc(-c2csc(N3CCC(C(N)=O)CC3)n2)cc(OC)c1OC	nt	nt	-26.8	nt	nt	nt
SMILES	SRC1 inh	GalR3 antag	COUP-TFII inh	SRC2 inh	NCOA3 inh	LRH-1 inv ag
NC(=O)c1cc2ccncc2c2ccccc12	81.5*	-8.9	36.8	56.3*	64.9*	41.9
Cc1c(C(=O)Nc2ccc3c(c2)OCCO3)sc2nc(-c3ccccc3)cn12	10.4	-2.3	32.3	-6.9	24.8	-28.4
COC(=O)[C@]12C[C@H](CC(=O)N3CCCC3)C(=O)N(Cc3ccco3)C1=C[C@H](C1CCCC1)O[C@@H]2C	nt	nt	-5.0	11.7	nt	nt
O=C(CCCN1C(=O)/C(=C/c2ccccc2Cl)SC1=S)NNC(=O)c1ccc(Cl)cc1	19.3	3.0	15.3	58.3*	12.4	6.1
COC(=O)c1ccc(/C=C2/SC(=S)N(CCCC(=O)Nc3ccccn3)C2=O)cc1	-4.1	3.2	10.5	3.7	12.9	3.7
CN(C)c1ccc(C=c2c3ccccc3n3c2cc(-c2ccc(Cl)cc2)[n+]3C)cc1	6.5	-3.3	58.7*	-27.9	68.0*	74.2*
CCCCCCCCN1C(=O)[C@@H](CC(=O)NCc2cccc3ccccc23)C[C@@]2(C(=O)OC)C1=C[C@H](C(C)C)O[C@@H]2C1CC1	nt	nt	3.8	-3.0	nt	nt
CCN(CC)CCn1nc2c3c(cccc3c1=O)-c1ccccc1-2	73.5*	-6.1	-66.0	-197.6	-51.8	77.3*
CCc1ccccc1NC(=O)[C@@H]1CCCN1S(=O)(=O)c1cccc2cccnc12	nt	nt	-10.0	nt	nt	nt
COc1ccc(Br)cc1/C=C/C(=O)c1ccc(NC(C)=O)cc1	32.5	-4.5	-13.0	61.2*	71.1*	47.8
CCN(CC)c1ccc(/C=N/NC(=O)c2nnn(-c3nonc3N)c2C(C)C)c(O)c1	51.3	-2.3	-40.4	43.4	77.3*	25.9
NC(=O)c1ncn([C@@H]2O[C@H](C(=O)N[C@H](Cc3c[nH]c4ccccc34)C(=O)N3CCN(CC(=O)N4CCCC4)CC3)[C@@H](O)[C@H]2O)n1	nt	0.9	-11.4	-9.7	nt	nt
CN(Cc1ccc(Cl)cc1Cl)C(=O)c1cccc(S(=O)(=O)N2CCN(c3ccccc3)CC2)c1	3.8	-3.9	17.1	28.2	-7.1	4.4
COc1ccc(-c2cc(-c3nc4ccccn4c3NCc3ccccc3)ccc2OC)cc1	15.2	-5.0	101.0*	90.7*	63.7*	91.2*
N#Cc1nc(N2CCCCC2)nc(N2CCOCC2)n1	-1.7	-2.2	10.4	1.5	-9.0	14.4
CC1CCc2nc(NC(=O)c3ccc(S(=O)(=O)N4CCCc5ccccc54)cc3)sc2C1 (stereo not drawn)	6.1	-6.9	3.3	-5.7	1.8	-3.3
O=C(COC(=O)c1ccccc1F)NNC(=O)c1ccccc1	15.8	-0.1	-0.4	3.8	-8.5	-4.3
CN1/C(=C/c2cccc[n+]2CCO)Sc2ccccc21	7.2	-0.8	10.6	-38.8	-5.0	-5.3
Cc1cccc(/C=C(\c2nc3ccccc3[nH]2)S(=O)(=O)c2ccccc2)c1	-37.4	10.7	33.0	64.3*	17.2	43.8
Cc1ccccc1NC1=C/C(=N\S(=O)(=O)c2cccs2)c2ccccc2C1=O	79.5*	-7.9	-4.0	-19.7	87.5*	-2.7
C=CCn1c(COc2ccc(Cl)cc2)nnc1SCC(=O)c1ccc(-c2ccccc2)cc1	nt	nt	13.2	0.7	nt	nt
COCCCN1C(=O)[C@H](CC(=O)NCc2ccccc2)[C@]2(C(=O)OC)CCCCC=C12	nt	nt	-4.2	2.0	nt	nt
